PubChem BioAssay AID1159580 (chemical genetic matrix, 2015)
Screen size: about 5,500 compounds; about 2,000 (36%) were called active. Not shown: some 18% with an inconclusive outcome. Rule as the data show it: active = normalized growth mostly below about 0.91 (no sharp cut-off); inconclusive = no clear call, values can overlap the other calls; inactive = mostly above about 0.92. The list shows a part of the results.

Assay: chemical genetic growth profiling, strain panel (AID 1159580);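 also: tested at 20 µM; growth read once vehicle control cultures reached saturation at 30 °C; 1 = growth at the plate median or of vehicle wells; lower values mean less growth of the strain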
Details: S. cerevisiae deletion strains, growth OD

Measured: normalized growth

NC(=O)c1cc(N2CC2)c([N+](=O)[O-])cc1[N+](=O)[O-]
inactive: locus YAL040C, strain CLN3, hits give low values 1 | locus YCL061C, strain MRC1 (second series), hits give low values 0.994 | locus YDR363W, strain ESC2, hits give low values 0.993 | locus YER002W, strain NOP16, hits give low values 1.02 | locus YMR263W, strain SAP30, hits give low values 1 | locus YMR307W, strain GAS1, hits give low values 0.986 | locus YNL175C, strain NOP13, hits give low values 1.02 | locus YNL197C, strain WHI3, hits give low values 1 | locus YNL224C, strain SQS1, hits give low values 0.997 | locus YOR083W, strain WHI5 (second series), hits give low values 1.01
